Most compounds without a hit are left out; they make up all but 11% or so of the library.
IMPase Li cell: cell-permeable IMPase inhibitors with lithium potentiation; CHO-M1 cells, IP1 TR-FRET (IP-One), carbachol + lithium; Potency, µM (titrated, usually from 59.4 µM), for the others: at the highest dose activity, negative = IMPase inhibition, most hits filed as inhibitors; 210,000 compounds, 0.35% hits; active = well fitted curve in the direction sought with a large enough effect; inconclusive = small, poorly fitted or top-dose-only effect, or another doubt; inactive = no such curve, though single readings can be large; an effect the other way counts as inactive or inconclusive;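 note: IP1 builds up when IMPase is blocked and the TR-FRET signal falls; potency is the fitted concentration of half-maximal effect; plate controls were basal vehicle for no effect and high inhibitor control for full effect; nearly all actives have a fitted effect of over 50% in size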
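CHO-M1, 2000 cells/well, 16–30 h culture; cpd + low Li+, 30 min 37C; lysis with d2-IP1/Eu-anti-IP1 Ab, 10 min RT; TR-FRET 665/620 ratio and 620 channel; AC50 via Hill.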
NPSR antagonist: neuropeptide S receptor (human) antagonism, cAMP; AID 1461; Potency, µM (series often up to 38.3 µM), for inactives: top-dose activity change, negative = inhibition, actives largely listed as inhibitors; 220,000 compounds, 1% hits; CHO-NPSR cells, cAMP TR-FRET, antagonist mode; active = well fitted curve in the direction sought with a large enough effect; inconclusive = small, poorly fitted or top-dose-only effect, or another doubt; inactive = no such curve, though single readings can be large; an effect the other way counts as inactive or inconclusive; note: potency is the fitted concentration of half-maximal effect; nearly all actives have a fitted effect of over 50% in size
PNC assembly inh: perinucleolar compartment assembly inhibition; PC3M PTB-GFP, PNC prevalence imaging, 16 h; hits give low values; activity change (PNC), negative = inhibition, % at 10 µM; 140,000 compounds, 3.1% hits; AID 2417;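 active = readout at or below -70, meaning at least 70% loss of cells showing the perinucleolar compartment, a nuclear body marking cancer cells; inconclusive = readout between -30 and a set limit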;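 note: plate controls were DMSO wells for no effect and camptothecin positive control wells for full effect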
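Read-out is percentage of cells bearing a perinucleolar compartment, from automated 20x imaging of fixed, Hoechst-stained PC3M PTB-GFP cells. Cells were seeded 4 h, then exposed 16 h to compound (23 nl of library stock) in duplicate plates.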
HPGD block: HPGD (human) dehydrogenase inhibition; P15428; purified HPGD, NADH fluorescence kinetic, PGE2 substrate; Potency, µM, inactives show at the top dose activity change, negative = inhibition, actives largely listed as inhibitors; 150,000 compounds, 4.3% hits; AID 894; note: potency is the fitted concentration of half-maximal effect
Target sequence (P15428 whole entry, looked up): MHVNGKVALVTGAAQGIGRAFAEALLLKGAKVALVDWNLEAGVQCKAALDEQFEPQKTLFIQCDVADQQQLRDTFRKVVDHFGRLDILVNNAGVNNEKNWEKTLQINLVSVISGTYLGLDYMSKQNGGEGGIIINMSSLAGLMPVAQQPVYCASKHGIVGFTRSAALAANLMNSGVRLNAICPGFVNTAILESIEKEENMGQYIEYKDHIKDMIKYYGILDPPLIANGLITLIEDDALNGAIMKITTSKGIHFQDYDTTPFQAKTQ
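20 nM HPGD preincubated 15 min at room temperature with compound in 50 mM Tris-HCl pH 8, 0.01% Tween 20. Started with 1 mM NAD+ and 30 uM prostaglandin E2; NADH fluorescence (360/450 nm) read 5 times over 30-s intervals, last minus first.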
IMPase cell inh: IMPase inhibition in cells; CHO-M1 cells, IP1 accumulation, HTRF TR-FRET ratio; P97697; inhibition (IP1 accumulation), % at 46.1 µM; 120,000 tested, under 10 active; active = well fitted curve in the direction sought with a large enough effect in the signal ratio, not every such curve was filed as active; inconclusive = small, poorly fitted or top-dose-only effect, or a change in a side signal; inactive = no such curve, though single readings can be large or run the other way; the % refers to the signal ratio;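 note: cells stimulated with carbachol in lithium chloride buffer; plate controls were DMSO basal wells for no effect and reference inhibitor wells for full effect; higher means more IMPase inhibition seen as more IP1 and lower FRET ratio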
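CHO-M1, 2000 cells/well, cultured 16–30 h; cpd up to 46 uM; carbachol (50 uM solution, stimulation buffer w/ 50 mM LiCl, pH 7.4), 30 min 37C; IP-One TR-FRET, 10 min RT; Ex 320/Em 665, 620; Hill-fit AC50.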
ALDH1A1 block: inhibitors of human aldehyde dehydrogenase 1A1. P00352. Purified ALDH1A1, NADH fluorescence, propionaldehyde substrate. Potency, µM (series often up to 75.3 µM), for the others: top-dose activity, negative = inhibition, most hits filed as inhibitors. 220,000 compounds, 7.3% hits;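 note: potency is the fitted concentration of half-maximal effect; plate controls were no enzyme wells and a reference inhibitor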
Target sequence (P00352 whole entry, looked up): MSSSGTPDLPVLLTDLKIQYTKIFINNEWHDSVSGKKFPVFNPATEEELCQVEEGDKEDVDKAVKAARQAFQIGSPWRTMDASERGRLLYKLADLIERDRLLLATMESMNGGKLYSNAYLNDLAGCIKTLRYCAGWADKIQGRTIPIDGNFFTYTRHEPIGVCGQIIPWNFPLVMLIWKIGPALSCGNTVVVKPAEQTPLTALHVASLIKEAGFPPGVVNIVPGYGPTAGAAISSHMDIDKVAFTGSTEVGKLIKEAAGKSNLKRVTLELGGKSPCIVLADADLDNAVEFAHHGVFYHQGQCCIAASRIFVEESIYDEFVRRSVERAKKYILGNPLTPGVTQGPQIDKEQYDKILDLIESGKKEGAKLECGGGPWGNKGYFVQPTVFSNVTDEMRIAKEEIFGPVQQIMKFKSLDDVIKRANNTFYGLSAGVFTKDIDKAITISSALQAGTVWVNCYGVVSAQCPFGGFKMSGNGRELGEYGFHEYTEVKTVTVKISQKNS
Active calls of the source: *; ? = inconclusive; · = not tested or not shown; [ ] = another dose, or the depositor's remark. Unless noted, calls come from the whole dose curve; as a rule, active = well fitted inhibition curve with a large enough effect (not every such curve was filed as active); inconclusive = small, poorly fitted or top-dose-only effect, or another doubt; inactive = no such curve, though single readings can be large or run the other way. Unless noted, % is set by controls: 0 for no effect and ±100 for the full control effect.

SMILES	IMPase Li cell	NPSR antagonist	PNC assembly inh	HPGD block	IMPase cell inh	ALDH1A1 block
COc1ccc(N(C)C(=O)CCS(=O)(=O)c2cccc3nonc23)c(OC)c1	38.3%[38.3 µM]	-5.2%[46.1 µM]	22.3	-4.5%	0.3	12.6µM*
CC1CN=C(N(C(=O)Nc2ccccc2)c2ccc(F)cc2)S1 (centres undefined)	5.3%[38.3 µM]	-7.6%[46.1 µM]	-25.6	10µM*	4.2	-6.5%
CCCCOC(=O)CNc1n[nH]c(=S)[nH]c1=O	3.98µM*	10µM*	?	25.1µM*	?	?
O=C(C(=O)N1CCc2ccccc2C1)c1cn(CC(=O)N2CCCC2)c2ccccc12	-0.2%	12.9%	16.2	-3.2%	-8.9	5.7%
COc1ccc(N=C2SC(CC(=O)Nc3ccccc3F)C(=O)N2Cc2ccco2)cc1 (centres undefined)	4.1%	-32.4%	-3.2	-7.6%	·	2.51µM*
Cc1cccc(/C=N/n2c(-c3ccco3)n[nH]c2=S)c1	·	-39.5%	·	·	·	·
O=C(NCCc1ccccc1)c1ccncc1	-5.3%[38.3 µM]	-0.3%[46.1 µM]	-28.7	-6.0%	5.4	9.9%
CN(C)c1ccc(CNc2nc(-c3ccccc3)nn2S(C)(=O)=O)cc1	-1.9%	-9.1%	·	·	·	?
C=CCNC(=O)CNS(=O)(=O)c1ccc(F)cc1	25.3%[38.3 µM]	-23.8%[46.1 µM]	53.0	31.6µM*	-1.8	?
COC(=O)C1=C(C)N(Cc2ccco2)C(=O)/C1=C\c1ccc([N+](=O)[O-])cc1	11.1%	-58.0%	·	·	·	15µM*
COCCCNC(=S)NNC(=O)C1CC1c1ccc(C(C)(C)C)cc1 (centres undefined)	5.6%	-12.8%	·	·	·	7.0%
O=S(=O)(c1ccc(Cl)nc1)N1CCN(Cc2ccc3c(c2)OCO3)CC1	28.1%[38.3 µM]	-5.1%[46.1 µM]	1.9	-3.1%	-3.6	14.1µM*
CC(=O)Oc1oc(-c2ccccc2)nc1/C=N/c1ccccn1	45.6%[38.3 µM]	?	12.8	22.4µM*	1.4	?
Cc1nc(NCCNC(=O)c2ccco2)c2c(C)c(C)sc2n1	22.6%[38.3 µM]	-5.6%[46.1 µM]	13.7	-17.2%	0.5	14.1µM*
COc1ccc(NC(=O)Cc2ccccc2F)cn1	-2.3%	5.4%	·	·	·	-0.1%
Cc1ccc(C)c(S(=O)(=O)N2CCN(CC(=O)Nc3cc(C)on3)CC2)c1	-6.7%[38.3 µM]	-12.4%[46.1 µM]	?	-0.8%	4.5	0.1%
CO[C@H]1C=CO[C@@]2(C)Oc3c(C)c(O)c4c(O)c(c(C=NN5CCN(C6CCCC6)CC5)c(O)c4c3C2=O)NC(=O)C(C)=CC=C[C@H](C)[C@H](O)[C@@H](C)[C@@H](O)[C@@H](C)[C@H](OC(C)=O)[C@@H]1C	·	-31.9%	·	·	·	·
S=c1nc(-c2ccccc2)n(Cc2cccnc2)c2c1CCCC2	·	-1.1%	·	·	·	·
COc1ccccc1NC(=O)c1sc(NC(=O)c2ccco2)c(C#N)c1C	25.6%[38.3 µM]	-1.0%[46.1 µM]	33.5	-27.8%	-9.0	?
CC(C)(C)C1CCc2c(sc(NC(=O)C3CC=CCC3C(=O)O)c2C#N)C1 (centres undefined)	0.6%	-57.6%	?	15.8µM*	·	7.08µM*
CSc1ccc(-c2nc(CSCC(=O)N3CCOCC3)c(C)o2)cc1	-10.8%[38.3 µM]	-1.8%[46.1 µM]	-29.7	?	3.5	?
COc1cccc(OCc2ccc(C(=O)NCC3CCCO3)cc2)c1 (centres undefined)	-3.3%	0.5%	-11.0	10µM*	·	-5.7%
Cc1nc(NCCc2ccc(S(N)(=O)=O)cc2)c2c(C)c(C)sc2n1	43.4%[38.3 µM]	-13.7%[46.1 µM]	?	-9.4%	11.1	-10.2%
Cc1cc(/C=C2\Cc3ccccc3C2=O)c(C)n1-c1ccccc1	14.4%	-35.8%	?	?	·	7.94µM*
CCCCn1cnc2c(oc3nc4c(cc32)CCCC4)c1=O	·	14.3%	·	·	·	1.26µM*
SMILES	IMPase Li cell	NPSR antagonist	PNC assembly inh	HPGD block	IMPase cell inh	ALDH1A1 block
CCOc1ccc(/C=C2\SC(=O)N(c3ccc(O)cc3)C2=O)cc1OC	·	8.6%	·	·	·	·
CCN1CCN(c2cc3c(cc2F)c(=O)c(C(=O)O)cn3C2CC2)CC1	7.3%	-20.7%	-114.6*	?	·	?
O=C(O)/C(=C\c1cn(-c2ccccc2)nc1-c1ccc(Cl)cc1)NC(=O)c1ccccc1	·	-4.4%	·	·	·	·
CC(C(=O)Nc1cc([N+](=O)[O-])ccc1Cl)N1CCN(c2ccc(O)cc2)CC1 (centres undefined)	13.8%	-17.0%	-85.2*	-5.4%	1.2	7.08µM*
O=C(c1c(Cl)cccc1Cl)N1CCCCCC1	7.5%[38.3 µM]	0.9%[46.1 µM]	8.7	28.2µM*	-5.2	3.1%
O=C(Cn1cnc2c(oc3ccccc32)c1=O)NCc1ccccc1	13.3%[38.3 µM]	0.4%[46.1 µM]	2.2	-4.2%	4.1	6.4%
N=C(N)c1ccc2cc(OC(=O)c3ccc(N=C(N)N)cc3)ccc2c1	-19.9%	·	·	·	·	22.4µM*
CCOC(=O)c1c(/N=C/N(C)C)sc(C=O)c1-c1ccccc1	-8.5%	0.2%	·	·	·	?
Cc1cccc(C)c1OCC(=O)Nc1ccc(N2CCOCC2)cc1	7.4%	-0.7%	·	·	·	-10.5%
N#CCSCC(=O)Nc1ccccc1	29.7%[38.3 µM]	1.8%[46.1 µM]	?	-17.0%	10.7	-7.7%
CC1CCc2nc(NC(=O)c3ccco3)sc2C1 (centres undefined)	5.5%[38.3 µM]	-8.1%[46.1 µM]	-21.5	-14.3%	-8.1	?
CC(C)(C)NCC(=O)c1c[nH]c2ccccc12	2.7%[38.3 µM]	5.0%[46.1 µM]	27.2	-16.7%	-3.9	17.8µM*
COc1ccc(NN=Nc2nc3c([nH]2)c(=O)n(C)c(=O)n3C)cc1	·	-31.4%	·	·	·	8.91µM*
O=C(Nc1ccc(C(=O)N2CCCC2)cc1)c1ccccc1[N+](=O)[O-]	3.7%	6.5%	·	·	·	6.9%
O=C1CC(N2CCOCC2)C(=O)N1c1cccc(Cl)c1 (centres undefined)	0.7%[38.3 µM]	6.6%[46.1 µM]	-1.7	-4.4%	-3.0	?
Clc1ccc(-c2cn3c(n2)-c2ccccc2C3)cc1Cl	0.0%	-18.9%[46.1 µM]	?	-18.6%	3.0	-5.6%
Cc1ccc(C(=O)c2coc3c2C(=O)C(=O)c2ccccc2-3)cc1	16.4%[38.3 µM]	?	20.6	?	6.9	20µM*
COC(=O)N/N=C/c1ccc(-c2cc(Cl)cc(Cl)c2)o1	-6.0%	-13.3%	-25.7	-17.2%	·	-1.4%
COc1ccc(NC(=O)CSc2nnc(Cc3cccn3C)n2-c2ccc(OC)cc2)cc1	0.3%	-7.1%	-17.0	-3.0%	3.3	14.1µM*
COCCCNC(=O)c1ccc(C2SCC(=O)N2Cc2ccco2)cc1 (centres undefined)	?	24.8%	·	·	·	?
